This note sets out measurements from PubChem BioAssay (EPA / NIEHS).

Records with an inconclusive call do not appear. Some compounds were tested as several samples or in several runs, with calls that do not always agree. Calls of active or inactive are those of the source. The calls were made as follows: active = hit-call score of the fitted dose curve at least 0.9, where 1 is the maximum; inconclusive = response in the unintended direction; inactive = score below 0.9.

Retinoic acid receptor RXR-alpha (Homo sapiens), sequence (P19793 whole entry, looked up, the tested form may be a part): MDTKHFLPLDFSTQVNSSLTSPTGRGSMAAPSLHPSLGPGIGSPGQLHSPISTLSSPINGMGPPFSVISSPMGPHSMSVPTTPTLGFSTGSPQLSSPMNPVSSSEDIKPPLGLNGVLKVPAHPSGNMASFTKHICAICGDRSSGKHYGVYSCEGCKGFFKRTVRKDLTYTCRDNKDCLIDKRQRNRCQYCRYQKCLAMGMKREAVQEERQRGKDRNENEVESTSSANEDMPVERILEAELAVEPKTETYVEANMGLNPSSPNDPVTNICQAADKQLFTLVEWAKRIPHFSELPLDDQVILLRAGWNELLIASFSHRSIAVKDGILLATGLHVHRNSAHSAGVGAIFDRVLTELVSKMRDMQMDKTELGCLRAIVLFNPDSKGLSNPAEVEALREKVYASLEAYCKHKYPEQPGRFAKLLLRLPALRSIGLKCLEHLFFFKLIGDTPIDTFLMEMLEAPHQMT

This experiment concerns the target Retinoic acid receptor RXR-alpha (Homo sapiens) (UniProt P19793). Nature of the experiment: OT_NURR1_NURR1RXRa_0480: Odyssey Thera (OT) 8-hour HEK293T Protein Complementation Assay for Nurr1/retinoid X receptor (RXR) (AID 2283385). Here is the method:
OT_NURR1_NURR1RXRa_0480 is a cell-based assay that uses HEK293T, a human kidney cell line, with measurements taken at 8 hours after chemical dosing in a 384-well plate.OT_NURR1_NURR1RXRa_0480 is one of one assay component(s) measured or calculated from the OT_NURR1_NURR1RXRa_0480 assay. It is designed to make measurements of protein fragment complementation, a form of binding reporter, as detected with fluorescence intensity signals by Protein-fragment Complementation technology.Data from the assay component OT_NURR1_NURR1RXRa_0480 was analyzed into 1 assay endpoint. This assay endpoint, OT_NURR1_NURR1RXRa_0480, was analyzed in the positive analysis fitting direction relative to DMSO as the negative control and baseline of activity. Using a type of binding reporter, measures of receptor for gain-of-signal activity can be used to understand the binding at the pathway-level as they relate to the gene RXRA. Furthermore, this assay endpoint can be referred to as a primary readout, because the performed assay has only produced 1 assay endpoint. To generalize the intended target to other relatable targets, this assay endpoint is annotated to the nuclear receptor intended target family, where the subfamily is non-steroidal.
Protein-fragment complementation assay, or PCA, is a method for the identification and quantification of protein-protein interactions. In the PCA, the proteins of interest ("bait" and "prey") are each covalently linked to fragments of a third protein (e.g. DHFR, which acts as a "reporter"). Interaction between the bait and the prey proteins brings the fragments of the reporter protein in close proximity to allow them to form a functional reporter protein whose activity can be measured.
For the molecule `Nc1ccc2ccccc2c1`, the call was inactive. On the same count and under the same terms, the value for `c1cc2c3c(cccc3c1)CC2` was “inactive”; that for `OCC1CO1` (stereo not given) was “inactive”. In the case of `CC(C)(C)c1ccc(O)cc1`, the molecule was called inactive.

As for `c1ccc2c(c1)Nc1ccccc1S2`, the call was inactive.

Consider `CCCN(CCC)c1c([N+](=O)[O-])cc(C(C)C)cc1[N+](=O)[O-]`, for which the concentration at half-maximal activity (AC50) – broadly, the concentration at which the activity in the assay is half-maximal – was 75.7 µM (active) and the result was inactive. With `CO/N=C(/C(=O)OC)c1ccccc1COc1ccccc1C`, the molecule was classed as inactive.

For `CCCCC(CC)COC(=O)c1c(Br)c(Br)c(Br)c(Br)c1C(=O)OCC(CC)CCCC` (stereo not given), the outcome was inactive. On to `FC(F)(F)c1ccc(Cl)cc1`, for which the molecule was classed as inactive.

`O=C(O)C(Cl)Cl`: the molecule was called inactive.

In the case of `CCCCN(CCCC)N=O`, the call was inactive. Same read-out and setting: the value for `Cc1ccc(O)cc1C` was “inactive”. `CCCCN(CCCC)SN(C)C(=O)Oc1cccc2c1OC(C)(C)C2`: the half-maximal activity concentration (AC50) was 86.2 µM (active) and the outcome was inactive.

`COCCOCCO`: the result was inactive. Still for that read-out and setting: the same measure for `CC(Cl)(Cl)C(=O)O`: “inactive”; for `CCCCc1ccc(O)cc1`: “inactive”. On to `Cc1ccc([N+](=O)[O-])cc1C`, for which the result was inactive. In the case of `O=S1(=O)OCC2C(CO1)C1(Cl)C(Cl)=C(Cl)C2(Cl)C1(Cl)Cl` (stereo not given), the result was inactive. For the molecule `O=[N+]([O-])c1ccc(Cl)c(Cl)c1`, the molecule was called inactive. `c1ccc(OP(Oc2ccccc2)Oc2ccccc2)cc1`: the call was inactive. In the case of `Nc1cc2c3c(c1)C(c1ccccc1)=N[C@@H](NC(=O)c1cccnc1)C(=O)N3CC2`, the AC50 was 50 µM (active).

`CCN(CC)c1ccccc1`: the molecule was called inactive. Regarding `CCCCC(CC)COP(=O)(Oc1ccccc1)Oc1ccccc1` (stereo not given), the outcome was inactive. As for `CCOP(=S)(OCC)SCSCC`, the call was inactive. As for `CCOP(=S)(Oc1ccc([N+](=O)[O-])cc1)c1ccccc1` (stereo not given), the molecule was classed as inactive. For `CCCCOCCOP(=O)(OCCOCCCC)OCCOCCCC`, the molecule was classed as inactive. Still for that read-out and setting: the value for `O=C(O)CF` was “inactive”; that for `CCC1(c2ccccc2)C(=O)N=C(O)NC1=O` (stereo not given) was “inactive”; that for `CCCCc1ccccc1` was “inactive”. For `CC(Cc1ccc(OCC(=O)O)cc1)NCC(O)c1csc(C(F)(F)F)n1` (stereo not given), the molecule was called inactive. Regarding `CCCCCCCc1ccc(O)cc1`, the AC50 is 50 µM (active) and the molecule was classed as inactive. Consider `CCOC(=O)c1ccccc1C(=O)OCC`, for which the call was inactive. As for `O=P(Oc1ccccc1)(Oc1ccccc1)Oc1ccccc1`, the outcome was inactive. On to `O=P1(N(CCCl)CCCl)NCCCO1` (stereo not given), for which the call was inactive. `CCNc1nc(Cl)nc(NC(C)(C)C)n1`: the molecule was classed as inactive. In the case of `Nc1ccc(Cl)cc1`, the molecule was called inactive. With `CSC(C)(C)C=NO`, the molecule was called inactive.
